# Data from the supplement of paper PMC7866885, “A novel bicyclic 2,4-diaminopyrimidine inhibitor of Streptococcus suis dihydrofolate reductase” (PeerJ, 2021).
# ± gives the standard deviation.
# System: Streptococcus suis P1/7
# Experiment: percent growth relative to DMSO control; higher = less growth inhibition
# Conditions: 10 µM; incubation time 18 h
# Description: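 CLSI broth microdilution: 5x10^4 CFU of Streptococcus suis (strain P1/7 or HE06) incubated with 10 µM Pathogen Box compound in cation-adjusted Mueller Hinton broth, 37 °C, 5% CO2, 18 h. Growth read as OD600 and expressed as percent of the DMSO-treated control (100%); mean ± SD of three independent experiments.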
row,Compound,percent growth [%]
1,CO/N=C(\C(=O)OC)c1ccccc1CO/N=C(\C)c1cccc(C(F)(F)F)c1,82 ± 16
2,CC1COC(Cn2cncn2)(c2ccc(Oc3ccc(Cl)cc3)cc2Cl)O1 (centres undefined),82.9 ± 29
3,O=C1O[C@@H](COc2ccon2)CN1c1cc(F)c(C2=CCN(Cc3ccccc3)CC2)c(F)c1,-0.108 ± 0.19
4,O=C1O[C@@H](CO)CN1c1cc(F)c(C2=CCN(Cc3ccccc3)CC2)c(F)c1,13.5 ± 23
5,Nc1c2c(nc3sc4c(c13)CCCC4)CCCC2,97.3 ± 30
6,CC(C)(C)C(O)C(Oc1ccc(-c2ccccc2)cc1)n1cncn1 (centres undefined),86.6 ± 29
7,Cc1cccc(C(=O)Nc2ccnc(N(C)C3CCN(CC(C)C)CC3)c2)c1,67.9 ± 22
8,Cc1cc(C2=NOC(c3cc(Cl)c(F)c(Cl)c3)(C(F)(F)F)C2)ccc1C(=O)NCc1ccc2c(c1)C(C)(C)OB2O (centres undefined),61.5 ± 40
9,CO/C=C(/C(=O)OC)c1ccccc1Oc1cc(Oc2ccccc2C#N)ncn1,80.8 ± 20
10,Cc1nn(Cc2ccccc2)c(Cl)c1C(=O)NC1CCCCCC1,93.1 ± 26
11,Cc1nn(C)c(C)c1NS(=O)(=O)c1c(Cl)cc(-c2ccnc(N3CCNCC3)c2)cc1Cl,76.6 ± 7.2
12,CCc1nn(C)c(C(=O)NCc2ccc(Oc3ccc(C)cc3)cc2)c1Cl,91.4 ± 28
13,CC1(C)OB(O)c2ccc(C3=NOC(c4cc(Cl)c(F)c(Cl)c4)(C(F)(F)F)C3)cc21 (centres undefined),0.819 ± 0.82
14,CO[C@@H]1CN(c2ccc(C#CC3(O)CN4CCC3CC4)c(Cc3ccccc3)n2)C[C@H]1O (some centres undefined),124 ± 50
